# In the supplement of paper PMC12067093, “Discovery and optimisation of a covalent ligand for TRIM25 and its application to targeted protein ubiquitination” (Chemical Science, 2025):
# About 21,000 targets were measured; listed, in parts, are those with the largest changes and a random draw of the rest.
# Compound: Cc1cc(ccc1-c1ccccc1)C(=O)N1CCCN(CC1)C(=O)CCl [compound 10]
# Assay: probe-labelled cysteine peptide fold change vs DMSO (competition) (log2 fold change); higher = less target engagement (more negative = stronger competition)
# Settings: THP-1, incubation time: 4 h
# 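Also: competitive profiling in live THP-1 cells: cysteine peptides tagged with an iodoacetamide desthiobiotin (IA-DTB) probe, intensity after compound treatment relative to DMSO-treated cells.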
# Sequence of UniProt Q9BTW9 (Q9BTW9 whole entry, looked up): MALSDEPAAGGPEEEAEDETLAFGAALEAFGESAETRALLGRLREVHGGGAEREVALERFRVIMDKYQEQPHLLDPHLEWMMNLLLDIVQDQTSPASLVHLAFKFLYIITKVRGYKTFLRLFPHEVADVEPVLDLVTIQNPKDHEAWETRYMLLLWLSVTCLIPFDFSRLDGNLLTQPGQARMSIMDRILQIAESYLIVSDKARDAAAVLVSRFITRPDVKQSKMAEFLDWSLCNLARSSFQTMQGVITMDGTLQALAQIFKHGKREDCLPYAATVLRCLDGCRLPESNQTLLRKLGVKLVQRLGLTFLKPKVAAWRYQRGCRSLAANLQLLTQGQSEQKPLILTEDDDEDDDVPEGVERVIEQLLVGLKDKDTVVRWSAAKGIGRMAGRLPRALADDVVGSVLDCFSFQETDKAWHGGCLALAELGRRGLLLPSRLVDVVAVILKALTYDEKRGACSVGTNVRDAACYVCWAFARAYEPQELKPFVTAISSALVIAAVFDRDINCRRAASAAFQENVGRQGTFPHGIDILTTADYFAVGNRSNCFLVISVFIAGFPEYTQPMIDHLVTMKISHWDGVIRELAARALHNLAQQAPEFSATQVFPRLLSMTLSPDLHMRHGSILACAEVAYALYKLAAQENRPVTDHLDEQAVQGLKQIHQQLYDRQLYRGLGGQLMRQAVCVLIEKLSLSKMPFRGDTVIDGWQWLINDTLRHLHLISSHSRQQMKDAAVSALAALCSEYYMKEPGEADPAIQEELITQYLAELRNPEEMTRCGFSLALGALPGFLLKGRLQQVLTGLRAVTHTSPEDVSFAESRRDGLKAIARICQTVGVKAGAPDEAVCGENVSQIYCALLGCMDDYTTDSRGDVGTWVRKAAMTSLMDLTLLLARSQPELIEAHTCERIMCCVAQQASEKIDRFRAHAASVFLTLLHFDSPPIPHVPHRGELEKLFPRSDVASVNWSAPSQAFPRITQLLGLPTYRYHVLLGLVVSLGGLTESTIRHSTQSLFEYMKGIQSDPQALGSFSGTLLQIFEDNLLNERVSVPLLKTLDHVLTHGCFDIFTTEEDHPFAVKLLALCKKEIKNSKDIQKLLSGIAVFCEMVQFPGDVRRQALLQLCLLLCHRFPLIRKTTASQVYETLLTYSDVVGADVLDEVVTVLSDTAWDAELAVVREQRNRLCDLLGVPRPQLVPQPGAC
# Sequence of UniProt P21980 (P21980 whole entry): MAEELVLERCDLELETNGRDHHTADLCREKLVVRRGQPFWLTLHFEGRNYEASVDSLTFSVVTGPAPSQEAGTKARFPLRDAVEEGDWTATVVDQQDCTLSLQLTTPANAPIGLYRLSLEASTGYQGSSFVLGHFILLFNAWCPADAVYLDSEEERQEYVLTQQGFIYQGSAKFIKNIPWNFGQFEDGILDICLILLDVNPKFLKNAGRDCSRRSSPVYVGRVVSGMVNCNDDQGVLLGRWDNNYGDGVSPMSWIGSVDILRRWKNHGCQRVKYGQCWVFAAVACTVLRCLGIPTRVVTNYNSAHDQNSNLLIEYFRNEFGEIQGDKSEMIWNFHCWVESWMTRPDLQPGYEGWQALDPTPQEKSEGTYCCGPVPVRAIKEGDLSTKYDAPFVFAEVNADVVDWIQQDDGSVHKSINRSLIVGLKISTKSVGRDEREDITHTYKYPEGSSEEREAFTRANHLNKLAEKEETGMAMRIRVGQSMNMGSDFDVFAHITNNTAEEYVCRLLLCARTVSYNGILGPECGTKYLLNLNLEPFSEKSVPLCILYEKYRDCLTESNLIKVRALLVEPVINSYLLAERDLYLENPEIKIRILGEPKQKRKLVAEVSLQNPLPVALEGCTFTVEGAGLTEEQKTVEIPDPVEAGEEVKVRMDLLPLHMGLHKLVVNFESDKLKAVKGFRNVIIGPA
# Sequence of UniProt Q92547 (Q92547 whole entry, looked up): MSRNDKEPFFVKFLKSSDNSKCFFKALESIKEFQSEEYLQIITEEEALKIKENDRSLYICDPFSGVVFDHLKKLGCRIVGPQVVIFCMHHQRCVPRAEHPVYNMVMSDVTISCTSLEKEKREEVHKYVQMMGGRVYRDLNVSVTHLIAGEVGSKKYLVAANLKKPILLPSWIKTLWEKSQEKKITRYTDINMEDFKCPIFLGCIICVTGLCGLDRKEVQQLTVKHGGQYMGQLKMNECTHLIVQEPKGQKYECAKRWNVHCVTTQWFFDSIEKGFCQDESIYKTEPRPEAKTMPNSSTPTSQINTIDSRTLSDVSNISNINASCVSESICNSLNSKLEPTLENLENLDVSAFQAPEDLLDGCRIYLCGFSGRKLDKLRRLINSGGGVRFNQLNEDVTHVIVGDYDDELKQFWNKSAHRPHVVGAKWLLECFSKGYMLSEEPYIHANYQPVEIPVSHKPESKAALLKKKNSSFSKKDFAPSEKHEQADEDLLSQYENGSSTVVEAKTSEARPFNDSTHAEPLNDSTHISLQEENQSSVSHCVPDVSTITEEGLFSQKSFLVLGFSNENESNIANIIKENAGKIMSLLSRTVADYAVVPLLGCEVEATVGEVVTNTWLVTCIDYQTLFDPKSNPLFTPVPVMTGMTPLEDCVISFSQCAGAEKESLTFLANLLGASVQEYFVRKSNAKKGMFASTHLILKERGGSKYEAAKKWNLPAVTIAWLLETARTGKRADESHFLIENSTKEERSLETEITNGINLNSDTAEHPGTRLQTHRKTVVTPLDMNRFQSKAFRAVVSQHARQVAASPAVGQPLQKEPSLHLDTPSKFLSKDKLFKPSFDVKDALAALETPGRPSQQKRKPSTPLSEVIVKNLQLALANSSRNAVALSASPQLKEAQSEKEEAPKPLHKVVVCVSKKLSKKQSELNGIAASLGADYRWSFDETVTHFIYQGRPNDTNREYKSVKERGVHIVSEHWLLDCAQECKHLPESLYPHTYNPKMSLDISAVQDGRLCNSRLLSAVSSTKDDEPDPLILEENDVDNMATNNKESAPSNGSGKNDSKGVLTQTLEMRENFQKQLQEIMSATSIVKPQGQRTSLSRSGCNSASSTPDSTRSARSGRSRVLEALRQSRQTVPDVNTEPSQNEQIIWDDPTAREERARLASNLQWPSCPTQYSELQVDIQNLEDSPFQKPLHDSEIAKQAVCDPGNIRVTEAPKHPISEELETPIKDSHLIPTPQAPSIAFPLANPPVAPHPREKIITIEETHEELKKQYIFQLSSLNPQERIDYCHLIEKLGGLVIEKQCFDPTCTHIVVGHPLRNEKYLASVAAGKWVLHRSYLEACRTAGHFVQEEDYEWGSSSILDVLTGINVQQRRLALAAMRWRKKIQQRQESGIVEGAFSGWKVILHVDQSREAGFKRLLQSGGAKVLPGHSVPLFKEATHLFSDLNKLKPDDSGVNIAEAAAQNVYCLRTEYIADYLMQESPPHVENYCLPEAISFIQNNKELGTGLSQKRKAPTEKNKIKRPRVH
# Sequence of UniProt Q8N1F8 (Q8N1F8 whole entry, looked up): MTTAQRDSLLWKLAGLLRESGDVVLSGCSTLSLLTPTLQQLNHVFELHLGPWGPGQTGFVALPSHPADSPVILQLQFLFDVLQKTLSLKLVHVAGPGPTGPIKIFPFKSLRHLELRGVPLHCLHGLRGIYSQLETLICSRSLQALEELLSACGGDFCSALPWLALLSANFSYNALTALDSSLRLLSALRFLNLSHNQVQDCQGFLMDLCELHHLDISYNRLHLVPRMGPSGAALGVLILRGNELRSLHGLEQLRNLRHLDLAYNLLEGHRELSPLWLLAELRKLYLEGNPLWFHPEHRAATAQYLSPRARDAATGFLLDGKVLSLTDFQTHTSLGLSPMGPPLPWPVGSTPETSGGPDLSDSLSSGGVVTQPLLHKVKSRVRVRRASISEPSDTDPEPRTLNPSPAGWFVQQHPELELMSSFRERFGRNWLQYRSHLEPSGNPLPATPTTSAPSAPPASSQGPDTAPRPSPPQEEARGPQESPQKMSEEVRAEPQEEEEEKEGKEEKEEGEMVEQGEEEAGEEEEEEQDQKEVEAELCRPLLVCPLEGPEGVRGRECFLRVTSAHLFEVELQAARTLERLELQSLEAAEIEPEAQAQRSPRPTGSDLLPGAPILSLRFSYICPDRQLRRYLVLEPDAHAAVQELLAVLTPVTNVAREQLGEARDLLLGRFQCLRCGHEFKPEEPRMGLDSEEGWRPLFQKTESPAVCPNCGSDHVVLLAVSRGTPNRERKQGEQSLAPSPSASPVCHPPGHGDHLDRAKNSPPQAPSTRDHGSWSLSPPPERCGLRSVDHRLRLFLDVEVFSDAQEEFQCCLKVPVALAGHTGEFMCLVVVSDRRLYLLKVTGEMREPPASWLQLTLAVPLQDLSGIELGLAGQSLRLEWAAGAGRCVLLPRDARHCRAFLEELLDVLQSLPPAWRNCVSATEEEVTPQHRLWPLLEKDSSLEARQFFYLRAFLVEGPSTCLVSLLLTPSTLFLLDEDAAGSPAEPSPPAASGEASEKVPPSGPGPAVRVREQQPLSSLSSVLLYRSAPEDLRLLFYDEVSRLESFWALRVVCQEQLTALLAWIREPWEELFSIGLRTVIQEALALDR
# Sequence of UniProt Q9NXG2 (Q9NXG2 whole entry, looked up): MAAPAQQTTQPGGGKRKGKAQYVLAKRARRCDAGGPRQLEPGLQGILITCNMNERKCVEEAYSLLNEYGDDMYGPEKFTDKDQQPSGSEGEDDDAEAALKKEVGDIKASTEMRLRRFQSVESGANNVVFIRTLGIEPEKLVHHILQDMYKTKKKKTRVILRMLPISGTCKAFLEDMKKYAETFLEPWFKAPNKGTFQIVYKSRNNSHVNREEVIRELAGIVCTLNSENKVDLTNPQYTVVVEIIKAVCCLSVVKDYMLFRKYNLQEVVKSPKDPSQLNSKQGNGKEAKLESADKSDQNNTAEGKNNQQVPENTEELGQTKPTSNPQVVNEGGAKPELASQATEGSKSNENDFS
# Sequence of UniProt Q9BVK8 (Q9BVK8 whole entry): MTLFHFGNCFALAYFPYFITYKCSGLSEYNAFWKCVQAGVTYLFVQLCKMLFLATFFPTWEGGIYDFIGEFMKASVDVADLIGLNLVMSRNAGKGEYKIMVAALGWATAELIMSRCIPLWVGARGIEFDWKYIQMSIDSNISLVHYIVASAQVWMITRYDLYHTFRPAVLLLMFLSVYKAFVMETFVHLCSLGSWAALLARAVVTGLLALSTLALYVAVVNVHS
Target,probe-labelled cysteine peptide fold change (10 µM),probe-labelled cysteine peptide fold change (50 µM)
SPC24_Q8NBT2_155_IEWDYECEPGMVK (UniProt Q8NBT2),-0.17,0.000933
THEMIS2_Q5TEJ8_355_DCEGEREENPEFTSLAVGDR (UniProt Q5TEJ8),-0.0936,0.194
TET3_O43151_1381_GKPWSPCK (UniProt O43151),-0.379,-1.3
TCF20_Q9UGU0_1918_YHYPCAIDADCLLHEENFSVR (UniProt Q9UGU0),0.317,0.504
TMEM173_Q86WV6_12_PHSSLHPSIPCPR (UniProt Q86WV6),0.0393,-0.625
TBC1D4_O60343_74_SQKPEAGGCGAPAAR (UniProt O60343),-0.579,-1.59
STK11_Q15831_210_ISDLGVAEALHPFAADDTCR (UniProt Q15831),-0.252,-0.136
SQOR_Q9Y6N5_201_CAGAPQK (UniProt Q9Y6N5),-0.191,-0.122
TGM2_P21980_371_SEGTYCCGPVPVR (UniProt P21980),0.00473,-0.293
TNPO1_Q92973_205_SHAVACVNQFIISR (UniProt Q92973),0.172,0.0841
TEPSIN_Q96N21_273_ACGLLNCEAVLQLLTCHLR (UniProt Q96N21),0.821,2.62
STIP1_P31948_471_CMMAQYNR (UniProt P31948),0.271,-0.0499
STXBP5_Q5T5C0_697_SRQPSGAGLCDISEGTVVPEDR (UniProt Q5T5C0),-0.389,-0.218
SORD_Q00796_179_VLVCGAGPIGMVTLLVAK (UniProt Q00796),-0.0988,-1.77
ST14_Q9Y5Y6_268_SFDLASCDER (UniProt Q9Y5Y6),-0.0626,-1.09
TBL3_Q12788_526_GLWCVQFSPMDQVLATASADGTIK (UniProt Q12788),0.119,0.0335
SYK_P43405_597_MGCPAGCPR (UniProt P43405),0.0815,-0.138
SNTB1_Q13884_515_DGEIQLDLHSCPK (UniProt Q13884),-0.136,1
TATDN3_Q17R31_66_YNGFVLPCLGVHPVQGLPPEDQR (UniProt Q17R31),0.0121,1.04
TAF6_P49848_235_EITEACVGSCEAK (UniProt P49848),-0.193,-1.67
TMEM147_Q9BVK8_116_CIPLWVGAR (UniProt Q9BVK8),-0.0315,-0.102

Target,probe-labelled cysteine peptide fold change (10 µM),probe-labelled cysteine peptide fold change (50 µM)
SNX6_Q9UNH7_149_TVAMHEVFLCR (UniProt Q9UNH7),-0.37,-1.4
TMEM104_Q8NE00_455_DTQLAFGCGVSNK (UniProt Q8NE00),-0.127,-0.346
TANC1_Q9C0D5_800_MDALSCFLIK (UniProt Q9C0D5),-0.167,-1.29
SORD_Q00796_165_LPDNVTFEEGALIEPLSVGIHACR (UniProt Q00796),0.00881,0.188
TOPBP1_Q92547_911_VVVCVSK (UniProt Q92547),-0.0487,-0.114
STRADA_Q7RTN6_107_INLEACSNEMVTFLQGELHVSK (UniProt Q7RTN6),0.391,0.345
SORL1_Q92673_752_LEGELVPCPLAEENEFILYAVR (UniProt Q92673),0.124,0.148
TARS_P26639_261_CGPLIDLCR (UniProt P26639),0.0971,0.248
TBC1D13_Q9NVG8_387_LLQDYPITDVCQILQK (UniProt Q9NVG8),-0.0681,-0.374
TBC1D15_Q8TC07_184_YVVLCESPQDKR (UniProt Q8TC07),0.0621,-0.0543
TCF20_Q9UGU0_1795_SEDCGGGPR (UniProt Q9UGU0),-0.142,-0.0709
SORD_Q00796_301_YCNTWPVAISMLASK (UniProt Q00796),0.251,0.115
TBCE_Q15813_141_NCAVSCAGEK (UniProt Q15813),-0.11,-1.39
TAPBPL_Q9BX59_39_AVDVVLDCFLAK (UniProt Q9BX59),0.062,-0.104
TIMELESS_Q9UNS1_96_LMVNLTQPALLCFGNLPK (UniProt Q9UNS1),0.247,-1.08
THOC2_Q8NI27_436_DVFNMFCYLGPHLSHDPILFAK (UniProt Q8NI27),0.0617,0.215
THOC5_Q13769_282_HLPPPLYVLFVQATAYGQACDK (UniProt Q13769),0.435,1.48
TOE1_Q96GM8_80_SLLNQCIEER (UniProt Q96GM8),-0.52,-2.28
ST13_P50502_209_LLGHWEEAAHDLALACKLDYDEDASAMLK (UniProt P50502),-0.319,-1.1
TBCB_Q99426_51_LELLVGSPASCMELELYGVDDK (UniProt Q99426),0.0991,0.421
STK11_Q15831_418_ACSASSK (UniProt Q15831),-0.73,-1.42

Target,probe-labelled cysteine peptide fold change (10 µM),probe-labelled cysteine peptide fold change (50 µM)
TBC1D13_Q9NVG8_145_ATDYPCLLILDPQNEFETLR (UniProt Q9NVG8),-0.0238,0.373
STXBP1_P61764_110_AAHVFFTDSCPDALFNELVK (UniProt P61764),0.24,0.527
THOC1_Q96FV9_396_NEGCPSFVK (UniProt Q96FV9),-0.137,-0.0773
TLN1_Q9Y490_1363_ECDNALRELETVR (UniProt Q9Y490),-0.431,-1
TNS3_Q68CZ2_88_MCTICK (UniProt Q68CZ2),-0.357,-0.873
TNPO1_Q92973_862_DDLRDMFCK (UniProt Q92973),-0.311,-0.192
SNX6_Q9UNH7_347+348_DVLQAETSQQLCCQK (UniProt Q9UNH7),-0.288,-0.619
THOP1_P52888_175_KLSLLCIDFNK (UniProt P52888),-0.00153,0.0417
TNFAIP3_P21580_158_SQEFVETGLCYDTR (UniProt P21580),-0.274,0.0322
THUMPD1_Q9NXG2_31_CDAGGPR (UniProt Q9NXG2),0.347,1.08
TANK_Q92844_318_TKPSNLVNTCIR (UniProt Q92844),-0.257,-0.558
TOP2A_P11388_170_LCNIFSTK (UniProt P11388),-0.173,-0.0147
SURF2_Q15527_29+38_CILTGHELPCR (UniProt Q15527),0.0902,-0.0729
SOS1_Q07889_838_CIVETENLEER (UniProt Q07889),0.113,0.392
TNPO3_Q9Y5L0_580_ITECLSELCSVQVMALKK (UniProt Q9Y5L0),-0.00843,-0.267
SP9_P0CG40_308_ATCDCPNCQEAER<|>SP8_Q8IXZ3_332_ATCDCPNCQEAER (UniProt Q8IXZ3+P0CG40),0.0559,0.393
SUN2_Q9UH99_601_VILQPDVHPGNCWAFQGPQGFAVVR (UniProt Q9UH99),0.0264,0.295
SRPK2_P78362_320_IIEENITSAAPSNDQDGEYCPEVK (UniProt P78362),-0.0943,0.0113
TBCD_Q9BTW9_1055_TLDHVLTHGCFDIFTTEEDHPFAVK (UniProt Q9BTW9),-0.188,-0.0289
TMEM209_Q96SK2_495_TFTSQHFVQTPNKPDVTNENVFCIYQSAINPPHYELIYQR (UniProt Q96SK2),0.145,0.0358
TNFAIP2_Q03169_429_ANVIANINNCLSFR (UniProt Q03169),-0.0434,0.184

Target,probe-labelled cysteine peptide fold change (10 µM),probe-labelled cysteine peptide fold change (50 µM)
TOE1_Q96GM8_371_KQVCGDSIKPEETEQEVAADETR (UniProt Q96GM8),-0.0655,-0.661
STK11IP_Q8N1F8_707+710_TESPAVCPNCGSDHVVLLAVSR (UniProt Q8N1F8),0.0186,0.166
TIGAR_Q9NQ88_114_EECPVFTPPGGETLDQVK (UniProt Q9NQ88),-0.225,-1.35
TARSL2_A2RTX5_637_YHQCATIQLDFQLPIR (UniProt A2RTX5),0.00987,0.158
TEP1_Q99973_2105_TPVLIHSFPACHR (UniProt Q99973),-0.0307,-0.291
SUGP2_Q8IX01_417_NCFFEIIKPFDK (UniProt Q8IX01),-0.328,-1.49
STXBP3_O00186_114_AAYIYFTDFCPDNLFNK (UniProt O00186),0.0291,0.184
TARS2_Q9BW92_322_IGKEQELFFFHELSPGSCFFLPR (UniProt Q9BW92),-0.0453,-0.425
SPATA2_Q9UM82_41_QRPGSDECLR (UniProt Q9UM82),-0.46,-1.35
STXBP2_Q15833_110_AAHIFFTDTCPEPLFSELGR (UniProt Q15833),0.0186,0.272
THADA_Q6YHU6_1605_ENHPECFCK (UniProt Q6YHU6),-0.00737,0.033
SUZ12_Q15022_494_IDVSINECYDGSYAGNPQDIHR (UniProt Q15022),0.105,0.302
TMEM192_Q8IY95_266_RLLALTSSDLGCQPSR (UniProt Q8IY95),-0.0328,0.17
SPCS2_Q15005_17+26_SGGSGGCSGAGGASNCGTGSGR (UniProt Q15005),-0.494,-1.1
TNS3_Q68CZ2_512_DRETDILDDEMPHHDLHSVDSLGTLSSSEGPQSAHLGPFTCHK (UniProt Q68CZ2),-0.555,-1.66
TMA16_Q96EY4_162_KICANDAIPK (UniProt Q96EY4),-0.041,-0.333
TDRD7_Q8NHU6_77_SGEITCYAMACTETAR (UniProt Q8NHU6),-0.0811,-1.42
TEP1_Q99973_692_TVLVYLTDANADRLCPK (UniProt Q99973),-0.328,-0.442
STRN_O43815_316_EDQCLMPEAWNVDQGVITK (UniProt O43815),-0.23,-0.374
SRPRA_P08240_253_VWELGGCANK (UniProt P08240),-0.192,-0.783
